According to the supplement of paper PMC11732987, “Enantioselective OTUD7B fragment discovery through chemoproteomics screening and high-throughput optimisation” (Communications Chemistry, 2025):

Tests used:
Assay in all cases: log2 ratio of Biotin-Ahx-Ub-VS probe labelling (fragment/DMSO); higher = less target engagement (more negative = stronger competition), active = hit call of the paper (q ≤ 0.05, log2 ratio ≤ -1)
Details in all cases: compound concentration: 200 uM; treatment time: 3 h
[1] = target: T1, USP42 (UniProt Q9H9J4)
T1 sequence (whole entry): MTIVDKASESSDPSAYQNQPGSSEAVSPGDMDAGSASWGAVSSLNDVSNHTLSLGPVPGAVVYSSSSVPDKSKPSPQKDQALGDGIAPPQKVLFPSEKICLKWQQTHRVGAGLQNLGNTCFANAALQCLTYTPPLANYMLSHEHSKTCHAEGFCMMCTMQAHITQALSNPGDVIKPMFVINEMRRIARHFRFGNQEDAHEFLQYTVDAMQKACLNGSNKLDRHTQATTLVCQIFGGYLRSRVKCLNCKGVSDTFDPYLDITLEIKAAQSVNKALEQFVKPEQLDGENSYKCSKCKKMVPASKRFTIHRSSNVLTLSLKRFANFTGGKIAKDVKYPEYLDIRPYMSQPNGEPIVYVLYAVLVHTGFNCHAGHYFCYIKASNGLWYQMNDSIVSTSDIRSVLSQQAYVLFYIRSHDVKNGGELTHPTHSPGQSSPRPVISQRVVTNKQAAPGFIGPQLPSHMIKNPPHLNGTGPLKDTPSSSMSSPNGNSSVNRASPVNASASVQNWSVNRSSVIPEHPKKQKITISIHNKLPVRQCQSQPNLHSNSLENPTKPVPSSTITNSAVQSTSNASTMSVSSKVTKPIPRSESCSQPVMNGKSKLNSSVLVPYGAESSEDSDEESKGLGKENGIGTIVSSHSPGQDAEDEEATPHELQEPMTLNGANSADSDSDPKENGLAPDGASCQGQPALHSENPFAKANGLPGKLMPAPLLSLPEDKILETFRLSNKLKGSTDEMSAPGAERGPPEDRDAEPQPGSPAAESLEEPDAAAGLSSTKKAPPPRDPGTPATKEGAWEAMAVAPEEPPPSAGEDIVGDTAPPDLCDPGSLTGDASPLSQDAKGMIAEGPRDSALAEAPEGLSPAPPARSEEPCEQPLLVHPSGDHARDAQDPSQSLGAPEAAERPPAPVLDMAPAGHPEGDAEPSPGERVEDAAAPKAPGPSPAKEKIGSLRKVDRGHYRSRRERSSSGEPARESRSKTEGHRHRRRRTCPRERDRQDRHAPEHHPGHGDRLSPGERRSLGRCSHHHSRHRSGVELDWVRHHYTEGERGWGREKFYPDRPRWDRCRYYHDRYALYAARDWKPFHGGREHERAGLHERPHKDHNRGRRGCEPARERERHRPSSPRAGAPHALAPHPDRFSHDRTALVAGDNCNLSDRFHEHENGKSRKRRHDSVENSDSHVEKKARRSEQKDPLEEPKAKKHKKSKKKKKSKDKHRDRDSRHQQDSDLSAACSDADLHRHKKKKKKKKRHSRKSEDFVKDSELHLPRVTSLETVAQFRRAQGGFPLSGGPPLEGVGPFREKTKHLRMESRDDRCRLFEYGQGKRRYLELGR
Method in brief: (§1)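 Triplicate samples of HEK293T lysate, 495 µg each, received fragment at 200 µM or vehicle for 3 h, followed by Biotin-Ahx-Ub-VS (0.5 µM final) for 1 h. After NeutrAvidin enrichment of labelled DUBs and LysC/trypsin digestion, peptides were run by diaPASEF LC-MS/MS. The values are average log2 fragment/vehicle ratios from global-median-normalised Spectronaut label-free quantities, tested by unpaired t-test on proteins having ≥2 unique peptides.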

[2] = target: USP46 (UniProt P62068)
USP46, sequence (P62068 whole entry): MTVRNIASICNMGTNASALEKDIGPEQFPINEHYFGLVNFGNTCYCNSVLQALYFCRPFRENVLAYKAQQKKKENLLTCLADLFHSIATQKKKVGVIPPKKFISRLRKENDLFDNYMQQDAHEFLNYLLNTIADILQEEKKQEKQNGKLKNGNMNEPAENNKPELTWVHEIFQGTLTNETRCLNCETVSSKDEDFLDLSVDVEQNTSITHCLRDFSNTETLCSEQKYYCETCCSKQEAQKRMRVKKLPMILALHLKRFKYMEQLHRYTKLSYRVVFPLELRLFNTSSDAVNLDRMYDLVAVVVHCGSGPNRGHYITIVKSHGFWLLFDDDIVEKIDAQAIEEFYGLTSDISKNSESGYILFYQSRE
Method in brief: as §1

[3] = target: T2, USP47 (UniProt Q96K76)
T2 sequence (whole entry): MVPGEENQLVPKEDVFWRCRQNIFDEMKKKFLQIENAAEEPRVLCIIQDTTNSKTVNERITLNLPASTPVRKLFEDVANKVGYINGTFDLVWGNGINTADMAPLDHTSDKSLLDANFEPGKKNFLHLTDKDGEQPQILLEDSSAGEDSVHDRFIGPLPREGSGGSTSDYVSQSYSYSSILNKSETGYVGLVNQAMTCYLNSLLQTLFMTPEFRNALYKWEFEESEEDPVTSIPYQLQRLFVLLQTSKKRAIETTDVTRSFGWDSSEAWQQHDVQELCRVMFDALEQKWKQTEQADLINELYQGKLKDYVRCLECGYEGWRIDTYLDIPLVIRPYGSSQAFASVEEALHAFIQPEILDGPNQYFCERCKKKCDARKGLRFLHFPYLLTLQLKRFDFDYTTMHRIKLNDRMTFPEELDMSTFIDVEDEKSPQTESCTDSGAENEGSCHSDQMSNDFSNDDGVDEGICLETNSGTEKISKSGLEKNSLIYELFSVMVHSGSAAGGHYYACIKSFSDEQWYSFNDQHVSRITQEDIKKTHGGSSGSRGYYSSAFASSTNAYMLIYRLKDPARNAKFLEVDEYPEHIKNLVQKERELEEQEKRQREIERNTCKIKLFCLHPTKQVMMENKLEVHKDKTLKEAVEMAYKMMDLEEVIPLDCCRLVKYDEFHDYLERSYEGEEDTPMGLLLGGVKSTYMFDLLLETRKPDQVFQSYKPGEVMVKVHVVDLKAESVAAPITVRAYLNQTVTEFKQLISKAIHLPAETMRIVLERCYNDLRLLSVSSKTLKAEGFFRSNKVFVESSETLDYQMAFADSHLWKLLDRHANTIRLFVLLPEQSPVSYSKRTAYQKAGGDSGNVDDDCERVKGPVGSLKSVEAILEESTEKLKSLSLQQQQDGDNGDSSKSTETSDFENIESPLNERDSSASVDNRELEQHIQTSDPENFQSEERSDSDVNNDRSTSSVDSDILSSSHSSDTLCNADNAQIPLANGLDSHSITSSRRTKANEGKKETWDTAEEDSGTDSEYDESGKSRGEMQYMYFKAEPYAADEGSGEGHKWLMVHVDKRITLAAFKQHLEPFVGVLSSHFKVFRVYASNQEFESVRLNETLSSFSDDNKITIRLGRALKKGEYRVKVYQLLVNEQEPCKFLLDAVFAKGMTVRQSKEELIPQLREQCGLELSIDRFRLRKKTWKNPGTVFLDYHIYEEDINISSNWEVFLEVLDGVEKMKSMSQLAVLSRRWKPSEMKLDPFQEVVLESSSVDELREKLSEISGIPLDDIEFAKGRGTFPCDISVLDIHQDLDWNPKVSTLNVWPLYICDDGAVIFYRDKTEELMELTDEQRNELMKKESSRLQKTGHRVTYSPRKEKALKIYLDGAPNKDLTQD
Method in brief: as §1

[4] = target: T3, USP48 (UniProt Q86UV5)
T3 sequence (whole entry): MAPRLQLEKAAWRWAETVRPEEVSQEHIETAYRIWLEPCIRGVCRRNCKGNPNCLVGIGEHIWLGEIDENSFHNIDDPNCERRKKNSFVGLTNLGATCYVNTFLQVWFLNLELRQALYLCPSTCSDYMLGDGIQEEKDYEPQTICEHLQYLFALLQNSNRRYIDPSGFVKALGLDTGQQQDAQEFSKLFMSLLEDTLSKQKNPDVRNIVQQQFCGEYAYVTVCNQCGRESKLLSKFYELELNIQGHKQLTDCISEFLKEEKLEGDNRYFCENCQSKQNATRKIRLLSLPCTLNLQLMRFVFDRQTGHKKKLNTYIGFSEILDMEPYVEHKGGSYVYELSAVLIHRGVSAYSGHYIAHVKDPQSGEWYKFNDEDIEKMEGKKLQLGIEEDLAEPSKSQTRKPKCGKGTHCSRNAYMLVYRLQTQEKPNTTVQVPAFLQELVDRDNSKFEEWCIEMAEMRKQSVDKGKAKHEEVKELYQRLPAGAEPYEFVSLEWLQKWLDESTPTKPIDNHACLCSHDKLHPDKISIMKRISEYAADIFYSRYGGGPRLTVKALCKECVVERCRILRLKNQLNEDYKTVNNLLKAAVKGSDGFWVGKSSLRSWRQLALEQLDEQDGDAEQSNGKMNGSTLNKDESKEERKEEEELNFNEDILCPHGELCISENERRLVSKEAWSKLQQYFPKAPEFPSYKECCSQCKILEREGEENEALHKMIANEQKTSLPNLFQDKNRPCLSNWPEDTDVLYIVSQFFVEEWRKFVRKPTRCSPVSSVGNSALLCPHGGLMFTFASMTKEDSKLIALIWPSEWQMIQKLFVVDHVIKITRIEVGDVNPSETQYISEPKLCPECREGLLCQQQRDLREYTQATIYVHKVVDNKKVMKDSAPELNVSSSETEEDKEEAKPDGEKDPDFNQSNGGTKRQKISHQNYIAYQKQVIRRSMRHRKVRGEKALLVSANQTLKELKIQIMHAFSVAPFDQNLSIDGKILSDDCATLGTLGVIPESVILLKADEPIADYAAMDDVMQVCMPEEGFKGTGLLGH
Method in brief: as §1

[5] = target: T4, USP5 (UniProt P45974)
T4 sequence (whole entry): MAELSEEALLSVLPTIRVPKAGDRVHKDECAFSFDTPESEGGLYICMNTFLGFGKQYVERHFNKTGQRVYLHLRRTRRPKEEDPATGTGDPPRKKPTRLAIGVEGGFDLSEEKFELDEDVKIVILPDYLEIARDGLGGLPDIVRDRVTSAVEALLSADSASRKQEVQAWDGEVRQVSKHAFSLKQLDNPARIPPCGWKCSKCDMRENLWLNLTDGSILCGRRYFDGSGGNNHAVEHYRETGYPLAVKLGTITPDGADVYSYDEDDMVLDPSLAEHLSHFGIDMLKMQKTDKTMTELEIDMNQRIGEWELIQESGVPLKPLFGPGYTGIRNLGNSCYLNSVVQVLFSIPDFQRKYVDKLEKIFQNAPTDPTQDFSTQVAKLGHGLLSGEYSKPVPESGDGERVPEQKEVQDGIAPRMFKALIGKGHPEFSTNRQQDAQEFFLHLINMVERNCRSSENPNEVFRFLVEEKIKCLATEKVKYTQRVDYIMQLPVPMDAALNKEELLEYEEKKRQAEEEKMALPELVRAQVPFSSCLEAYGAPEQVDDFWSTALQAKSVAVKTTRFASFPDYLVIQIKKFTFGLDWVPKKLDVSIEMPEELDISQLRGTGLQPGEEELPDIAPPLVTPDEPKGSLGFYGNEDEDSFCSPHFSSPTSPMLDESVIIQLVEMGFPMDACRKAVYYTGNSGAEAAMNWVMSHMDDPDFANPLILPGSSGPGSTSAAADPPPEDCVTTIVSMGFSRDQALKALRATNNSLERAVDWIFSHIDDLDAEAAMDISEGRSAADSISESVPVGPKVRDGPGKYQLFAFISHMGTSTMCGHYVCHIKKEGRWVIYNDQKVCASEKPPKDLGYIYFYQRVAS
Method in brief: as §1

[6] = target: USP54 (UniProt Q70EL1)
Method in brief: as §1

[7] = target: USP7 (UniProt Q93009)
USP7, sequence (Q93009 whole entry, looked up): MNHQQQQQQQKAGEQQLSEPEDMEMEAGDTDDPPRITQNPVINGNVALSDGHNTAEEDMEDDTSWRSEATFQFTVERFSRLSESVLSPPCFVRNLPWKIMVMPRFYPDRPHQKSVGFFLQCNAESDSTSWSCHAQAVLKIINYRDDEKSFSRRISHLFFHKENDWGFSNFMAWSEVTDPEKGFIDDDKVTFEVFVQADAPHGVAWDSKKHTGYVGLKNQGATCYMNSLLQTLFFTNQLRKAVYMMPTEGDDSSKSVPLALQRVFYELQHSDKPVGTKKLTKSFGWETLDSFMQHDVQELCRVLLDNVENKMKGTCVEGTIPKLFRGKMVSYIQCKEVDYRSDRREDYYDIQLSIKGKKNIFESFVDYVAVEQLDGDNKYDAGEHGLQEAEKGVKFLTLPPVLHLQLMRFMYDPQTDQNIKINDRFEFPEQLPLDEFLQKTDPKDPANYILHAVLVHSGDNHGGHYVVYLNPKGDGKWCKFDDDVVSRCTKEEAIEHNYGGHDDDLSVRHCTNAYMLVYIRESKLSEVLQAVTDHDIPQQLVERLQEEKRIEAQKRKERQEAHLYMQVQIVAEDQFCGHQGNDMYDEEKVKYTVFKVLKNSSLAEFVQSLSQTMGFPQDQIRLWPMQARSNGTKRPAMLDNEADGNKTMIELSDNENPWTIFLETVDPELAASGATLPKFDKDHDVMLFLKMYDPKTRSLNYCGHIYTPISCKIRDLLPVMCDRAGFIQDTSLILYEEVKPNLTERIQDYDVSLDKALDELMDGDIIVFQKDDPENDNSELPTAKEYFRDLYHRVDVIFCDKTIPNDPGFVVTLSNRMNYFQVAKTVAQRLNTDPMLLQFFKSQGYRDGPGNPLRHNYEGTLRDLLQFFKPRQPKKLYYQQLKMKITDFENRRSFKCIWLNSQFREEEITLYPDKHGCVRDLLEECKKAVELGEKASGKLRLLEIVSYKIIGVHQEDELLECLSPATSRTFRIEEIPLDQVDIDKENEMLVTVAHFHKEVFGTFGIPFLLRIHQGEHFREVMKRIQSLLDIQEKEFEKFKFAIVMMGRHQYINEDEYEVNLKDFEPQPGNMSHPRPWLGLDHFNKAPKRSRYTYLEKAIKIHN
Method in brief: as §1

[8] = target: T5, USP8 (UniProt P40818)
T5 sequence (whole entry): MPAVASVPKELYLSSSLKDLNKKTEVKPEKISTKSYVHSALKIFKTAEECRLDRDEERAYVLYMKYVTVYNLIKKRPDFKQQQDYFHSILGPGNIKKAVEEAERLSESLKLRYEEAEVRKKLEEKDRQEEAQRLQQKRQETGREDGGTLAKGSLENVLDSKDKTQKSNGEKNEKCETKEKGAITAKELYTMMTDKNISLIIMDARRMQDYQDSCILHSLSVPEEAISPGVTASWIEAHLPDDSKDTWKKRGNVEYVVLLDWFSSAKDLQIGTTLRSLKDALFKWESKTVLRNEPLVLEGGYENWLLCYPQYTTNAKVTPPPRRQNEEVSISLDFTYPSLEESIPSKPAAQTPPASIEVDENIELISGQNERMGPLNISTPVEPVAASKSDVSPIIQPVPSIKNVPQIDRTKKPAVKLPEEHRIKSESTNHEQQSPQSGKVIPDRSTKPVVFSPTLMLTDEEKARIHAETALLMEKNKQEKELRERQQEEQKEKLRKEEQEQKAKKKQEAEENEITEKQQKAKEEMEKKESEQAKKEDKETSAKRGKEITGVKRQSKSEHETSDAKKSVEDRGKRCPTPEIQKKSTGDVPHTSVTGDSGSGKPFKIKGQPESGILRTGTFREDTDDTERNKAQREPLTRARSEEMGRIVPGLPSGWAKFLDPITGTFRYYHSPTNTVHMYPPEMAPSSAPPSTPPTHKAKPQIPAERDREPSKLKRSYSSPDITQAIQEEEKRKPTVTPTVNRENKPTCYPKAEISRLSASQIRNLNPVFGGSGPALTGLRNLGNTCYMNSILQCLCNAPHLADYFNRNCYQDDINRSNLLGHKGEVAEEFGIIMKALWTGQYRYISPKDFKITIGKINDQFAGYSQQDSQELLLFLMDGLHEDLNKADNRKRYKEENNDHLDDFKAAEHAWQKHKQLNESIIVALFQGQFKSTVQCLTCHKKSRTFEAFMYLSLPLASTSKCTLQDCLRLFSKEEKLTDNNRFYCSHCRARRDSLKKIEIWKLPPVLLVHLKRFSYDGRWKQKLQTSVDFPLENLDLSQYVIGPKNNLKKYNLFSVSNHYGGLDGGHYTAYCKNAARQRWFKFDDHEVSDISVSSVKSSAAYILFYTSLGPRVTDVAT
Method in brief: as §1

[9] = target: USP9X (UniProt Q93008)
USP9X, sequence (Q93008 whole entry): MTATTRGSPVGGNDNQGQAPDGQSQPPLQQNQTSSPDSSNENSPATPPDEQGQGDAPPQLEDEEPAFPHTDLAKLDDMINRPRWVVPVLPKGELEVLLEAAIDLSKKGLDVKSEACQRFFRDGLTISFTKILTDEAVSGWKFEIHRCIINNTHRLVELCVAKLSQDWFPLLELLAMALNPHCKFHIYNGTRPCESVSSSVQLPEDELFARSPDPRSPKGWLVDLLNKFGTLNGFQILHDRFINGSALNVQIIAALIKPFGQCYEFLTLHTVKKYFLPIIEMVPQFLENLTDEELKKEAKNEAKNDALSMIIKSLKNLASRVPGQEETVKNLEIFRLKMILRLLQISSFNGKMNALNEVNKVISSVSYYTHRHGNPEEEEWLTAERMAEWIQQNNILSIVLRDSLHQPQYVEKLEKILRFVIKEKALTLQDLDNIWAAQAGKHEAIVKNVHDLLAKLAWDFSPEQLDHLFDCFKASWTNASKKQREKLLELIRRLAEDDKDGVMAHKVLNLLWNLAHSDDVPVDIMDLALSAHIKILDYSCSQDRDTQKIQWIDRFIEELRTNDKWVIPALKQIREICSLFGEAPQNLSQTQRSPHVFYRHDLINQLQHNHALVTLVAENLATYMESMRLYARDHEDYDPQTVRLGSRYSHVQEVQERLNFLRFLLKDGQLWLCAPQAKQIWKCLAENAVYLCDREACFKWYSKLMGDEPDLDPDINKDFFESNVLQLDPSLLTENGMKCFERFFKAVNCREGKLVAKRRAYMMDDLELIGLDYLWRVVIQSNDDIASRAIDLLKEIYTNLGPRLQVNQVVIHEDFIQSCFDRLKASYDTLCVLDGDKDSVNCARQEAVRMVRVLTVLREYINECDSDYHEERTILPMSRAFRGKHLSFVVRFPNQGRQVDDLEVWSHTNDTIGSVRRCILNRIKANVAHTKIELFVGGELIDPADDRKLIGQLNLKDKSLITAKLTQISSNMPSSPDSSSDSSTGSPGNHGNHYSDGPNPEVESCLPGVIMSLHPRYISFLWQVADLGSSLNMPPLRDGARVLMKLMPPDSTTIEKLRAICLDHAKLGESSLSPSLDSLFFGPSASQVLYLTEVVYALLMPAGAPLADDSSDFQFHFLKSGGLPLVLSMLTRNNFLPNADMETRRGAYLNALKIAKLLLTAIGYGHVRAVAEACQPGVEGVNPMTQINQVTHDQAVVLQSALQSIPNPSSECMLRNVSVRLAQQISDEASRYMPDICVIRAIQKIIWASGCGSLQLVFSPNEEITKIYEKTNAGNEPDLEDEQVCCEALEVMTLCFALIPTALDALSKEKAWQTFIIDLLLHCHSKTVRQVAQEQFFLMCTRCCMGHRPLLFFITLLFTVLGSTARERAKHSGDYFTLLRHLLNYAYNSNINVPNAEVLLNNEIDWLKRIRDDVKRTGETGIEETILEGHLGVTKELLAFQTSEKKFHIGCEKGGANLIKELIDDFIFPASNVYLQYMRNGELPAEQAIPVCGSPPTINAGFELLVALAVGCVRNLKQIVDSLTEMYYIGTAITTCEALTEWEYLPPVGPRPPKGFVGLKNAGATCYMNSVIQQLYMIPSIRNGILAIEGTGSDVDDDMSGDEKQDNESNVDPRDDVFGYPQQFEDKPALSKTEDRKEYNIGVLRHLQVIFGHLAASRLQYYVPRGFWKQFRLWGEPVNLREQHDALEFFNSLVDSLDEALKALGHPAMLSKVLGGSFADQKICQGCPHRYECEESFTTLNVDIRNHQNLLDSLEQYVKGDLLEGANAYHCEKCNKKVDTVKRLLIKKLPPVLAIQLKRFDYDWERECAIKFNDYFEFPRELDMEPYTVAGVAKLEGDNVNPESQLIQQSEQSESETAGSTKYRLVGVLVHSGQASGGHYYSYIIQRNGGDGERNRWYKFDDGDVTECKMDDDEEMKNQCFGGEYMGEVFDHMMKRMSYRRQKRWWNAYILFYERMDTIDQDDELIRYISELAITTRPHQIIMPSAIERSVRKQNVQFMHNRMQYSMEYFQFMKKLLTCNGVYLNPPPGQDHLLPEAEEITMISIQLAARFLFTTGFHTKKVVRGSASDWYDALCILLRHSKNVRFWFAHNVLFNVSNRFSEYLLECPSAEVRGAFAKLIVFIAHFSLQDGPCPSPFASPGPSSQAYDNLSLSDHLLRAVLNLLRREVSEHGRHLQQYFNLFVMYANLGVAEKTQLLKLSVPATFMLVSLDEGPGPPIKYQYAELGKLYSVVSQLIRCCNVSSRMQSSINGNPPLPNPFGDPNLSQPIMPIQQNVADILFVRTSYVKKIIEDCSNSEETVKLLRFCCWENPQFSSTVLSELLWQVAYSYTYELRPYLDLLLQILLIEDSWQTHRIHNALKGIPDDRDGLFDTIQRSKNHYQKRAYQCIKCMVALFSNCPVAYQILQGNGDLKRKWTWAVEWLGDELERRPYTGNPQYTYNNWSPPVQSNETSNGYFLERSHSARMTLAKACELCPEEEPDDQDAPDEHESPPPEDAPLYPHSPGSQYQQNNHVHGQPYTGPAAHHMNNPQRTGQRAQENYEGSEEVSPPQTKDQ
Method in brief: as §1

[10] = target: UniProt O00487
UniProt O00487, sequence (O00487 whole entry): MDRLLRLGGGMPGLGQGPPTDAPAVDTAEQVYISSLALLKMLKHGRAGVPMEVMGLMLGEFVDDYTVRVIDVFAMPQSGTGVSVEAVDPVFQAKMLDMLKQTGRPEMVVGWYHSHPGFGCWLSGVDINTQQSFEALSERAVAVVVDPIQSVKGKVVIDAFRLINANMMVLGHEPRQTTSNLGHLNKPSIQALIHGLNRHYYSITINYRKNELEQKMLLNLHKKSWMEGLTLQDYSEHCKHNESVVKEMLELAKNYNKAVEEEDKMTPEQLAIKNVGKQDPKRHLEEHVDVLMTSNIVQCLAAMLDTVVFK
Method in brief: as §1

Measured: log2 ratio of Biotin-Ahx-Ub-VS probe labelling

O=C(CCl)N1CCc2[nH]c3ccccc3c2C1
inactive: [1] 0.132 | [2] -0.655 | [3] -0.863 | [4] -0.532 | [5] -0.461 | [6] -0.00488 | [7] -0.511 | [8] -0.774 | [9] -0.846 | [10] -0.243
